The record followed here is PubChem BioAssay.

Molecules are shown by their SMILES. Values joined by “and” are separate entries in the source; they are usually repeats but may differ in a detail not shown here. Identical values can stand only once. Inconclusive results are not listed. For part of these data: Results with a measured potency or affinity are listed apart. Active and inactive are the calls of the source.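 Rule for the calls, unless noted: active = compounds whose cell count with miR-34 switched on is under 0.7 times the count with it off; inactive = the rest.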

A short description of assay [1]: compounds altering viability of human ES cells (AID 493140; call rule not given here;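 note: cells exposed to compounds for four days before counting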). The note with it: human embryonic stem cell survival screen; stronger effect = higher value.
Assay [2] in a line: P. berghei load reduction in hepatocytes – cell-based, HepG2, luciferase luminescence, HepG2 viability, primary screen (AID 624349; in the data active = parasite load remaining mostly below about 12%, no sharp cut-off; inactive = mostly above about 10%;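 note: 100% = mean of DMSO negative control wells on the same plate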). The note with it: P. berghei liver stage in HepG2, luciferase luminescence, concentration not given here; parasite load remaining: stronger effect = lower value; viability: measured here: HepG2 viability without parasites.
The target of assay [3] is 6-phosphogluconate dehydrogenase, decarboxylating (Homo sapiens) (UniProt P52209). Description: inhibition of human phosphogluconate dehydrogenase – biochemical, recombinant enzyme, NADPH absorbance, primary screen (AID 1159550;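 active = at least 20% inhibition of 6-phosphogluconate dehydrogenase activity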). The note with it: recombinant 6PGD, NADPH absorbance 341 nm; at 10 µM; stronger effect = higher value.
6-phosphogluconate dehydrogenase, decarboxylating (Homo sapiens), sequence (P52209 whole entry, looked up): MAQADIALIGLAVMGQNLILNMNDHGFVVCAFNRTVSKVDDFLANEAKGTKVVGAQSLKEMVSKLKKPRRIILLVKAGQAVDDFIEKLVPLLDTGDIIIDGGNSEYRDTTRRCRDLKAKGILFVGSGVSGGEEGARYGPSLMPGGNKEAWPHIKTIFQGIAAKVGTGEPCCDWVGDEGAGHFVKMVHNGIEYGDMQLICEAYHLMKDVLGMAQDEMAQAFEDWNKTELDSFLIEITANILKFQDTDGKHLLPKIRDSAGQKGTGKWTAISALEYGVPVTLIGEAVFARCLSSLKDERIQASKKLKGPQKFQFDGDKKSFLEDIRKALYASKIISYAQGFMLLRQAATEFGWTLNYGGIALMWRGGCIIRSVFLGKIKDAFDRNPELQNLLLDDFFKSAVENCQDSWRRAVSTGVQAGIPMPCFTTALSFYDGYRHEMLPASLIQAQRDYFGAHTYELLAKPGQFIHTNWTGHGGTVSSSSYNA
Assay [4] in a line: viability loss with induced miR-34 in A549 – imaging, A549 dox-inducible miR-34, nuclei and caspase counts, primary screen (AID 1347080). The conditions noted are these: A549 miR-34 inducible, Hoechst nuclei count, 48 h.
Assay [5] is described as follows: MELAS cybrid and Rieske KO viability enhancers – cell-based, MELAS cybrids, Rieske KO mouse fibroblasts, CellTiter-Glo, primary screen (AID 1508586;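 active = mean z-score across replicates of 1.96 or higher in either the MELAS or the Rieske mutant cell line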;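 note: z relative to plate mean and SD of compound and empty wells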). The conditions noted are these: low glucose. Background: Cellular ATP, detected with luciferase, serves as a proxy for viable cell number.
Assay [6] concerns the target ATP-dependent translocase ABCB1 (Homo sapiens) (UniProt P08183). Nature of the assay: P-glycoprotein substrate transport blockade – cell-based (AID 377; in the data active = fluorescence slope change above about 50%). The conditions noted are these: MDR1-expressing cells, fluorescent substrate accumulation slope; stronger effect = higher value; concentration not given here.
The nature of assay [7]: blockers of polyQ-driven CASP3 activation – cell-based (AID 1583). The conditions noted are these: polyglutamine-induced caspase-3 activation, cell assay; stronger effect = higher value;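 tested at 10 µM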.
Assay [8] in a line: yeast 75Q aggregation reduction – 75Q-TubU reporter (AID 1593). The note with it: Yeast 75Q polyglutamine aggregation reporter.
A short description of assay [9]: restoration of touch response, mutant HTT neurons – whole organism, C. elegans mechanosensory neurons, N-terminal huntingtin (AID 1599). The note with it: C. elegans polyQ-huntingtin mechanosensory neurons, stronger effect = higher value.
Assay [10] is described as follows: blockers of cytochrome c efflux from mitochondria – biochemical, purified mitochondria (AID 1603).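 Note: mouse liver mitochondria challenged with calcium chloride; signal normalized to the plate average as 100%.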 The note with it: stronger effect = lower value.
Assay [11] can be described thus: polyglutamine aggregate formation blockers (AID 1604). The conditions noted are these: polyglutamine-induced protein aggregation inhibition assay; stronger effect = higher value; tested at 2.5 µM.
Assay [12] in a line: rescue of PC12 cells from polyQ htt toxicity – LDH release (AID 1610). The note with it: PC12 mutant huntingtin toxicity, final LDH at 4 uM, stronger effect = lower value.
Assay [13] can be described thus: glutamate transport activators, MN-1 cells, MN-1 cell line (AID 1612).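 Note: tested at 1 µM final; 0% = mean of DMSO vehicle wells on each plate; positive means more glutamate uptake than control and negative means less.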 The note with it: MN-1 motor neuron cells, stronger effect = higher value.
Assay [14] can be described thus: 75Q-TubH aggregate inhibition, S. cerevisiae, yeast (AID 1616). The note with it: S. cerevisiae 75Q-TubH polyglutamine aggregation suppression; stronger effect = higher value.
For assay [15], the target named is Mitogen-activated protein kinase 7 (Homo sapiens) (UniProt Q13164). Description: Gal4-ERK5 driven luciferase induction – cell-based, HTS, primary screen (AID 1508626;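 active = luciferase signal above three times the same-plate solvent-only control wells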;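 note: luciferase driven by Gal4-ERK5 fusion binding five Gal4 sites before minimal TATA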). The note with it: HeLa Gal4-ERK5 transactivation, 18 h, at 5 µM, stronger effect = higher value.
Mitogen-activated protein kinase 7 (Homo sapiens), sequence (Q13164 whole entry, looked up, the tested form may be a part): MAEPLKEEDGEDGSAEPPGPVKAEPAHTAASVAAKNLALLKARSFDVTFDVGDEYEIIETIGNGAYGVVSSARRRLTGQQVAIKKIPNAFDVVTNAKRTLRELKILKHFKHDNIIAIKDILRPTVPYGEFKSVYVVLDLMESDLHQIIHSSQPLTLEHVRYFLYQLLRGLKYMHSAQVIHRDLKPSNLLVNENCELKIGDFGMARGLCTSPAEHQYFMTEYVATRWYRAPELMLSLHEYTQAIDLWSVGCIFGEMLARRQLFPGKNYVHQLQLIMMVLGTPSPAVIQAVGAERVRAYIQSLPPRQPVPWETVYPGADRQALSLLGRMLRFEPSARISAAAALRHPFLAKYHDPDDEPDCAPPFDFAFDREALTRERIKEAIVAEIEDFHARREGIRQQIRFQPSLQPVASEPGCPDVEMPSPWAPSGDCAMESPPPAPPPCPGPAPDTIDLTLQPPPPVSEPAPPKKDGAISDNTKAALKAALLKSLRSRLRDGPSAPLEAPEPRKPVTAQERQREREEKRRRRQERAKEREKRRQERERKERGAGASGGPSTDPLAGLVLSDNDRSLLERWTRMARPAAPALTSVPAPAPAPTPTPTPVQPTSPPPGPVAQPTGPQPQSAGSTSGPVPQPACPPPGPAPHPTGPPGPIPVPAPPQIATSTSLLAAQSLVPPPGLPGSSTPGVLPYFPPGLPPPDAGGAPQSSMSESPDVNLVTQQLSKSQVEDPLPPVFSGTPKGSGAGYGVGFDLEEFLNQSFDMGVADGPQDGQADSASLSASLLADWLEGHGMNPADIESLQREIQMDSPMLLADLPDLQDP
Assay [16] concerns the target NAD(+) hydrolase SARM1 (Homo sapiens) (UniProt Q6SZW1). Description: blocking NAD cleavage by SARM1 SAM-TIR – cell lysate, NAD-Glo luminescence (AID 1508614;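 active = compound whose remaining NAD level is above about 45 nM, limit read from the data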;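 note: higher remaining NAD means stronger inhibition of SARM1 NADase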). The note with it: SAM-TIR HEK293T lysate NADase, at 1 µM, stronger effect = higher value.
A short description of assay [17]: compounds altering circadian rhythm period length – cell-based, LOPAC library, luminescence reporter (AID 2774; call rule not given here;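 note: values are relative to mean of DMSO wells on each plate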). The conditions noted are these: circadian reporter cells, at 7 µM, actives lie on both sides.
In assay [18] the test system is Hepatitis C virus NS3 helicase. Nature of the assay: blockers of NS3h binding to ssDNA – biochemical, fluorescence polarization, LOPAC1280 library, primary screen (AID 687035; in the data active = inhibition above about 37%). The note with it: Purified HCV NS3 helicase, Cy5-dT15 ssDNA binding fluorescence polarization; stronger effect = higher value; concentration not given here. A general note: In fluorescence polarisation assays a small probe gives low polarisation when free and higher when bound to something large.

Assay [19] is described as follows: compounds altering Cy5-DNA-NS3h complex signal – biochemical, LOPAC1280, artefact control for HCV NS3 helicase inhibitor project (AID 687037; call rule not given here). The note with it: Cy5-DNA-NS3h complex fluorescence interference counterscreen. For orientation: The purpose of a counterscreen is to sort out artefacts and off-target activity.
Assay [20] in a line: blockers of cellular phospholipid synthesis – cell-based, LOPAC library, screen 4, primary screen (AID 1347384; call rule not given here). The conditions noted are these: animal cells, phospholipid biosynthesis inhibition screen; at 10 µM.
Assay [21] is described as follows: galactose survival enhancers in mitochondrial complex I cybrids – cell-based, galactose medium, ATP luminescence, primary screen (AID 1645843;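 active = z-score of at least 1.8 in each of two replicates, scored against plate mean and spread of sample wells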;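 note: positive z means more ATP and so rescue of galactose-driven cybrid death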). The note with it: complex I mutant cybrid cells, 72 h, stronger effect = higher value.
A short description of assay [22]: chitosan synthesis blockers in C. neoformans – flow cytometry, Cibacron Brilliant Red staining (AID 1347148; call rule not given here;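 note: compound exposure lasted three days at 37 degrees C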). The conditions noted are these: Cryptococcus neoformans chitosan, stronger effect = lower value; at 10 µM unless noted.
The mark [23] stands for this setting: stronger effect = lower value, cell number ratio, induced over uninduced.
[24] abbreviates: measured here: relative caspase fold change +Dox/-Dox.
Where [25] appears, read: measured here: total cells with miR-34 induction, stronger effect = lower value.
The mark [26] stands for this setting: measured here: total cells without miR-34 induction.
The mark [27] stands for this setting: MELAS cybrid survival, CellTiter-Glo 48 h, stronger effect = higher value.
[28] abbreviates: Rieske KO mouse fibroblast survival, CellTiter-Glo 72 h.

ATP-dependent translocase ABCB1 (Homo sapiens), sequence (P08183 whole entry, looked up): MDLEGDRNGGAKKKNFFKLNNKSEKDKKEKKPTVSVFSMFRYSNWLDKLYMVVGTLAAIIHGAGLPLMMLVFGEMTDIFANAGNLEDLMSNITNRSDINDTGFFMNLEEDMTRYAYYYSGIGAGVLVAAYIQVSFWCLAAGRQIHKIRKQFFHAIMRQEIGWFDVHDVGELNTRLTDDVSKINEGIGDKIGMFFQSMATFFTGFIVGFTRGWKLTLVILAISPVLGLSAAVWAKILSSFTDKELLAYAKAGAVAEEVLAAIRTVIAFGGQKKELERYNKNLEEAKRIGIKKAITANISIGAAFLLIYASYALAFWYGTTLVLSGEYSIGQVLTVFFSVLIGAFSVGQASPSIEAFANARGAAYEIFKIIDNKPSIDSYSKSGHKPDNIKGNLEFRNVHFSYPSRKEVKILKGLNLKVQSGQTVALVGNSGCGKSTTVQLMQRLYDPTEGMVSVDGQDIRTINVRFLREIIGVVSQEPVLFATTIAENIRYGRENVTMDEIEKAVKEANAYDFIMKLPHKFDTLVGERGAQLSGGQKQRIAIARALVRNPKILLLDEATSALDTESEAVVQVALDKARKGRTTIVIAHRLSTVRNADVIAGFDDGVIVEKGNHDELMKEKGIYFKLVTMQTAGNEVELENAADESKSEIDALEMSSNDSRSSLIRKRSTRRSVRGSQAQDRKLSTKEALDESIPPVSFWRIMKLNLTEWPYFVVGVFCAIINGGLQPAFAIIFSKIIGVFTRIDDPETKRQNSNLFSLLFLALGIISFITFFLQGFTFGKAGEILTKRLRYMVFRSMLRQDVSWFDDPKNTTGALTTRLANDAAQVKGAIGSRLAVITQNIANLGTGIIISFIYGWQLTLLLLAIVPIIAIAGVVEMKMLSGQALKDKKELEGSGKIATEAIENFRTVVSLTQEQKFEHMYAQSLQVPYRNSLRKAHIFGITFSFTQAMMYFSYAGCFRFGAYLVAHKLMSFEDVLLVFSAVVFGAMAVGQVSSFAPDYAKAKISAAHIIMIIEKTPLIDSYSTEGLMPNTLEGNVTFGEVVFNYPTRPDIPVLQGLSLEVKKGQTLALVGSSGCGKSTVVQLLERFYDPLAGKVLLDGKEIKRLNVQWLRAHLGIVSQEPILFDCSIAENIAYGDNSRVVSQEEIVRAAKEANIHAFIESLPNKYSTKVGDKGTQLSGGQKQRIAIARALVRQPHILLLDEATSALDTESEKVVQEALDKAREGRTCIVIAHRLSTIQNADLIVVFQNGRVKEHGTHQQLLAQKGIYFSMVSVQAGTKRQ
NAD(+) hydrolase SARM1 (Homo sapiens), sequence (Q6SZW1 whole entry, looked up): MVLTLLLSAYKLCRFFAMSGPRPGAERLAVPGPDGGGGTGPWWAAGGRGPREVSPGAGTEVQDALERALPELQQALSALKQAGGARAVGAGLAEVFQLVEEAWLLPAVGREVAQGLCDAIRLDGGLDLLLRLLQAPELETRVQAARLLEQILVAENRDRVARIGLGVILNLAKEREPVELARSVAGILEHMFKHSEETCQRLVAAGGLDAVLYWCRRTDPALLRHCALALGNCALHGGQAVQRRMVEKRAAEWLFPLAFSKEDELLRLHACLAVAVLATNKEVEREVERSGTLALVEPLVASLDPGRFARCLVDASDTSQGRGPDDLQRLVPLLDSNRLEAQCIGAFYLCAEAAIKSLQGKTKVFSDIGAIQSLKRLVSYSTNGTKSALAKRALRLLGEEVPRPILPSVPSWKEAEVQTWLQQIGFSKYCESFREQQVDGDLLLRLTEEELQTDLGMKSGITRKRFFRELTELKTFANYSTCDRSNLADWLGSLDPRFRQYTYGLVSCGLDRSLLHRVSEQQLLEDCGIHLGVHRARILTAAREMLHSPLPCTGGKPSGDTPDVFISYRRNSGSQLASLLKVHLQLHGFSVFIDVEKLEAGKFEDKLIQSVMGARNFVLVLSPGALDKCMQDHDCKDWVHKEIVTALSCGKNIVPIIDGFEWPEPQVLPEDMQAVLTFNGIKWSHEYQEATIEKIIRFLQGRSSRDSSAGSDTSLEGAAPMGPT

As usually defined, the viability is a read-out of living cells in per cent, often relative to untreated cells. A word on the inhibition: it is the change of the read-out against control, counted positive when it falls. For `CC[C@H](CO)NCCN[C@H](CC)CO`, the survival in [1] was 12.8 (inactive). The parasite load remaining in assay [2] was 28.5% (inactive) and 112% (inactive). Further, the viability in assay [2] is 48.5% and 92.2%. In addition, the inhibition in assay [3] is -0.439% (inactive). Further, the values for the fold change in [4] (setting [23]) and in assay [4] (setting [24]) were 0.912 (inactive) and 0.977, respectively. In addition, the figures for the cell count in assay [4] (setting [25]) and in assay [4] (setting [26]) were 8580 and 9410, respectively. Moreover, the z-score in assay [5] (setting [27]) is 0.519 (inactive); in assay [5] (setting [28]), 0.22.
For the compound `CCOc1ccc2c(c1)C(C)=CC(C)(C)N2`, the fluorescence slope change in assay [6] is 16.6% (inactive). For the same compound, the inhibition in assay [7] is 14.7%; in assay [3], 17.3% (inactive). In addition, the score in [8] turned out to be 0.77. Further, in assay [9], the rescue above control is 5.1. For the same compound, the cytochrome c release ratio in assay [10] is 0.79. For the same compound, the inhibition of aggregation in assay [11] turned out to be 25.8%. This compound also registered a normalised LDH release in assay [12] of 1.06. Besides, the glutamate uptake change in assay [13] was 23.6%. In assay [14], this compound displayed an aggregation suppression score of 0.616. In addition, the survival in [1] was 2.08 (inactive). Also, the parasite load remaining in assay [2] was 29.9% (inactive). The viability in assay [2] is 95.9%. Moreover, the values for the fold change in [4] (setting [23]) and in [4] (setting [24]) were 0.841 (inactive) and 1.09, respectively. For the same compound, the cell count in [4] (setting [25]) stood at 8590; in assay [4] (setting [26]), 10200. In addition, the values for the z-score in assay [5] (setting [27]) and in [5] (setting [28]) were 1.71 (inactive) and 0.609, respectively. The luciferase signal in assay [15] was 48 AU (inactive).
Turning to `COc1ccc(C(Cl)=C(c2ccc(OC)cc2)c2ccc(OC)cc2)cc1`, the fluorescence slope change in assay [6] was 9.3% (inactive). The survival in assay [1] is 4.42 (inactive). Moreover, in [2], the parasite load remaining is 9.26% (inactive) and 45.4% (inactive) and 50.6% (inactive). The viability in assay [2] is 85.2% and 70.2% and 89.6%. The inhibition in [3] was 7.15% (inactive). Further, the fold change is 0.946 (inactive) and 0.925 (inactive) in assay [4] (setting [23]); 1.03 and 1.43 in assay [4] (setting [24]). The cell count in assay [4] (setting [25]) was 9940 and 11400; in [4] (setting [26]), 10500 and 12300. The z-score in assay [5] (setting [27]) is 0.437 (inactive); in assay [5] (setting [28]), 0.0944. In assay [15], the luciferase signal was 40 AU (inactive).
With `NCC[C@H](O)C(=O)N[C@@H]1C[C@H](N)[C@@H](O[C@H]2O[C@H](CN)[C@@H](O)[C@H](O)[C@H]2O)[C@H](O)[C@H]1O[C@H]1O[C@H](CO)[C@@H](O)[C@H](N)[C@H]1O`, the parasite load remaining in assay [2] was 126% (inactive). The viability in assay [2] was found to be 113%. In addition, the inhibition in assay [3] was -15.3% (inactive). For the same compound, the fold change in assay [4] (setting [23]) was 0.816 (inactive); in [4] (setting [24]), 1.79. Besides, the cell count turned out to be 8210 in assay [4] (setting [25]) and 10100 in [4] (setting [26]). For the same compound, the values for the z-score in assay [5] (setting [27]) and in [5] (setting [28]) were -0.451 (inactive) and -0.0793, respectively. The remaining NAD in assay [16] is 10 nM (inactive). Besides, in [15], the luciferase signal is 60 AU (inactive).
In the case of `C=C(C)C1CC=C(C(=O)O)CC1` (stereo unspecified), the period change in assay [17] was 0.05 h (inactive). The inhibition was 2% (inactive) in [18] and 7.19% (inactive) in assay [3]. Moreover, the fluorescence ratio (interference) in assay [19] was 0.9 (inactive). The figures for the fold change in [4] (setting [23]) and in assay [4] (setting [24]) were 0.98 (inactive) and 1.41, respectively. Moreover, the cell count in [4] (setting [25]) worked out at 9720; in [4] (setting [26]), 9920. Besides, the result in [20] was inactive. In [21], the z-score is 1.06 (inactive).
As to `CCCCC/C=C\C/C=C\C/C=C\C/C=C\CCCC(=O)O`, in [1], the survival is 45.6 (inactive). Moreover, the inhibition in assay [3] is 9.46% (inactive). The fold change was 1.06 (inactive) and 1 (inactive) in [4] (setting [23]); 1.01 and 0.893 in assay [4] (setting [24]). The cell count is 5710 and 5370 in assay [4] (setting [25]); 5370 and 5360 in assay [4] (setting [26]). Further, in assay [22], the fold fluorescence was 5.45 (inactive).
For the compound `CO/N=C(\C(=O)N[C@@H]1C(=O)N2C(C(=O)O)=C(COC(N)=O)CS[C@H]12)c1ccco1`, in [2], the parasite load remaining is 120% (inactive). Further, the viability in assay [2] amounted to 107%. For the same compound, the inhibition in assay [3] was -1.88% (inactive). Besides, the fold change in [4] (setting [23]) is 0.899 (inactive); in assay [4] (setting [24]), 1.25. In addition, the cell count in assay [4] (setting [25]) came to 8800; in assay [4] (setting [26]), 9790. Besides, the results for the z-score in [5] (setting [27]) and in assay [5] (setting [28]) were -0.736 (inactive) and -1.31, respectively. The remaining NAD in assay [16] is 10 nM (inactive). In assay [15], the luciferase signal was 48 AU (inactive).
